Measurements reported in PubChem BioAssay (NCI).
Compounds without any hit were thinned out: in the full panel of roughly 83,000, 20% have a hit.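 For each line, cells grew in 96-well plates with the test compound present at a single concentration for 48 hours.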 Activity calls are given as the source filed them. How the source made its calls: active means growth percent below 10; inactive means the rest.

Key:
Experiment in all cases: NCI-60 one-dose screen, 48 h (100 = growth as untreated, 0 = no growth, -100 = all killed)
Conditions in all cases: 10 µM unless noted
SR leukemia = system: SR leukemia
RPMI-8226 leukemia = system: RPMI-8226 leukemia
OVCAR-8 ovarian = system: OVCAR-8 ovarian
OVCAR-5 ovarian = system: OVCAR-5 ovarian
OVCAR-4 ovarian = system: OVCAR-4 ovarian
SK-OV-3 ovarian = system: SK-OV-3 ovarian
IGROV1 ovarian = system: IGROV1 ovarian
OVCAR-3 ovarian = system: OVCAR-3 ovarian
HS 578T breast = system: HS 578T breast
NCI/ADR-RES ovarian = system: NCI/ADR-RES ovarian

Measured: growth

ClCCn1cnc2c(SCc3ccccc3)ncnc21
inactive: SR leukemia 43.6% | RPMI-8226 leukemia 50.9% | OVCAR-8 ovarian 41.8% | OVCAR-5 ovarian 101% | OVCAR-4 ovarian 81.8% | SK-OV-3 ovarian 62.5% | IGROV1 ovarian 133% | OVCAR-3 ovarian 73.4% | HS 578T breast 62.8% | NCI/ADR-RES ovarian 57.1%

O=S(=O)(Nc1ccc2ccccc2c1)c1ccc(-c2cnc(C3CC3)o2)cc1
active: OVCAR-3 ovarian 1.73% | NCI/ADR-RES ovarian 9.69%
inactive: SR leukemia 16.5% | RPMI-8226 leukemia 12% | OVCAR-8 ovarian 24.6% | OVCAR-5 ovarian 48% | OVCAR-4 ovarian 70.4% | SK-OV-3 ovarian 32.7% | IGROV1 ovarian 39.1% | HS 578T breast 13.4%

Cc1cc(Cl)nc(N2CCN(CCNc3ccnc4cc(Cl)ccc34)CC2)n1
active: SR leukemia -7.81%
inactive: RPMI-8226 leukemia 13.5% | OVCAR-8 ovarian 61.5% | OVCAR-5 ovarian 66.6% | OVCAR-4 ovarian 40.1% | SK-OV-3 ovarian 56.9% | IGROV1 ovarian 61% | OVCAR-3 ovarian 60.7% | HS 578T breast 76.8% | NCI/ADR-RES ovarian 45.2%

O=C1O[C@@H](c2ccccc2Cl)[C@@H]2c3cc4c(cc3CCN12)OCO4
inactive: SR leukemia 100% | RPMI-8226 leukemia 94.4% | OVCAR-8 ovarian 98.7% | OVCAR-5 ovarian 113% | OVCAR-4 ovarian 104% | SK-OV-3 ovarian 119% | IGROV1 ovarian 94% | OVCAR-3 ovarian 100% | HS 578T breast 101% | NCI/ADR-RES ovarian 104%

COc1ccc(-c2nc3ccc(C)cc3c3c2c(=O)n(C)c(=O)n3C)cc1OC
inactive: SR leukemia 99.4% | RPMI-8226 leukemia 101% | OVCAR-8 ovarian 107% | OVCAR-5 ovarian 97% | OVCAR-4 ovarian 122% | SK-OV-3 ovarian 109% | IGROV1 ovarian 108% | OVCAR-3 ovarian 111% | HS 578T breast 74.3% | NCI/ADR-RES ovarian 92.5%

CCN(CC)CCOc1ccc(Nc2ncc3cc(-c4c(Cl)cccc4Cl)c(=O)n(CCOC)c3n2)cc1
inactive: OVCAR-4 ovarian 35.3%
active: SR leukemia -30.8% | RPMI-8226 leukemia 2.23% | OVCAR-8 ovarian 9.23% | OVCAR-5 ovarian 2.15% | SK-OV-3 ovarian 2.93% | IGROV1 ovarian -21.9% | OVCAR-3 ovarian -22% | HS 578T breast 8.49% | NCI/ADR-RES ovarian 6.66%

N#Cc1ccc(O)c(C2=NCC(c3ccc(-c4ccccc4)cc3)O2)c1 (stereo not given)
inactive: SR leukemia 23.7% | RPMI-8226 leukemia 23.8% | OVCAR-8 ovarian 16.6% | OVCAR-5 ovarian 38.7% | IGROV1 ovarian 13.7% | OVCAR-3 ovarian 22.7% | HS 578T breast 48.9%
active: OVCAR-4 ovarian -1.03% | SK-OV-3 ovarian 3.28% | NCI/ADR-RES ovarian 5.24%

Nc1[nH]nc2nc(-c3ccccc3)n3c4ccccc4nc3c12
inactive: SR leukemia 92.2% | RPMI-8226 leukemia 101% | OVCAR-8 ovarian 98.8% | OVCAR-5 ovarian 106% | OVCAR-4 ovarian 101% | SK-OV-3 ovarian 93% | IGROV1 ovarian 77.9% | OVCAR-3 ovarian 106% | HS 578T breast 106% | NCI/ADR-RES ovarian 104%

CN(C)CCCNC(=O)c1cncnc1Nc1ccc2c(ccn2Cc2cccc(F)c2)c1
active: SR leukemia -10.3%
inactive: RPMI-8226 leukemia 86.3% | OVCAR-8 ovarian 101% | OVCAR-5 ovarian 97.5% | OVCAR-4 ovarian 116% | SK-OV-3 ovarian 111% | IGROV1 ovarian 90.1% | OVCAR-3 ovarian 93.4% | HS 578T breast 81.3% | NCI/ADR-RES ovarian 99.2%

CCN(CC)CCN1C(=O)c2c(c3c4ccccc4[nH]c3c3ccc4ccccc4c23)C1=O
active: SR leukemia -22.5% | RPMI-8226 leukemia -33.1% | OVCAR-8 ovarian -29.1% | OVCAR-5 ovarian -85.8% | OVCAR-4 ovarian -79.5% | NCI/ADR-RES ovarian -40.9%
inactive: SK-OV-3 ovarian 83.1% | IGROV1 ovarian 76.1% | OVCAR-3 ovarian 109% | HS 578T breast 87.4%

N#CC1=C(N)Oc2c(sc3c(F)cccc23)C1c1ccc([N+](=O)[O-])cc1 (stereo not given)
inactive: OVCAR-4 ovarian 15.1%
active: SR leukemia 5.1% | RPMI-8226 leukemia -9.41% | OVCAR-8 ovarian -21.6% | OVCAR-5 ovarian -14.6% | SK-OV-3 ovarian -7.03% | IGROV1 ovarian -26% | OVCAR-3 ovarian -55.1% | HS 578T breast -26.1% | NCI/ADR-RES ovarian -14.2%

O=C(/C=C/c1ccco1)Nc1ncc(Cc2cc(Cl)ccc2Cl)s1
active: OVCAR-3 ovarian -44% | HS 578T breast 8.67% | NCI/ADR-RES ovarian -0.63%
inactive: SR leukemia 12.1% | RPMI-8226 leukemia 23% | OVCAR-8 ovarian 14.1% | OVCAR-5 ovarian 34% | OVCAR-4 ovarian 56.8% | SK-OV-3 ovarian 31.9%

COC(=O)[C@@]12CC=C(C)[C@]3(C[C@H](c4ccoc4)OC3=O)[C@H]1C=C[C@@H](O)[C@@]2(O)C(=O)OC
inactive: SR leukemia 89.2% | RPMI-8226 leukemia 120% | OVCAR-8 ovarian 96.4% | OVCAR-5 ovarian 103% | OVCAR-4 ovarian 110% | SK-OV-3 ovarian 99.9% | OVCAR-3 ovarian 105% | NCI/ADR-RES ovarian 102%

C=C1SC(=Nc2ccccc2Cl)N(C(=O)c2sc3ccccc3c2Cl)C1(C)C
inactive: SR leukemia 65.4% | OVCAR-8 ovarian 61.4% | OVCAR-5 ovarian 92.4% | OVCAR-4 ovarian 29.8% | SK-OV-3 ovarian 58.6% | OVCAR-3 ovarian 39.6% | HS 578T breast 73.5% | NCI/ADR-RES ovarian 31.7%
active: RPMI-8226 leukemia 4.32%

Nc1c(Br)cc2c(c1Br)Cc1cc([N+](=O)[O-])ccc1-2
inactive: SR leukemia 64.3% | RPMI-8226 leukemia 91.3% | OVCAR-8 ovarian 95.4% | OVCAR-5 ovarian 112% | OVCAR-4 ovarian 85.4% | SK-OV-3 ovarian 92.2% | OVCAR-3 ovarian 111% | NCI/ADR-RES ovarian 104%

CNC(=O)c1cc(Oc2ccc3c(c2)sc2nc(-c4ccc(NC(=O)[C@@H](NC(=O)OC)C(C)C)cc4)cn23)ccn1
inactive: SR leukemia 66.1% | RPMI-8226 leukemia 30.3% | OVCAR-8 ovarian 34.9% | OVCAR-5 ovarian 117% | OVCAR-4 ovarian 66.4% | SK-OV-3 ovarian 98% | OVCAR-3 ovarian 63.3% | HS 578T breast 81.6% | NCI/ADR-RES ovarian 65.1%

CN1CCN(c2ccc(NC3=CC(=O)c4ncncc4C3=O)cc2)CC1
active: SR leukemia -5.62% | RPMI-8226 leukemia -29.1% | OVCAR-8 ovarian -53.2% | OVCAR-5 ovarian -92.3% | OVCAR-4 ovarian -99% | SK-OV-3 ovarian -63.7% | OVCAR-3 ovarian -58.6% | HS 578T breast -19.6% | NCI/ADR-RES ovarian -20.4%

CCOC(=O)/C=C1\S/C(=N\Nc2cc(=O)[nH]c3ccc(Br)cc23)N(c2ccccc2)C1=O
inactive: OVCAR-8 ovarian 72.2% | OVCAR-5 ovarian 102% | OVCAR-4 ovarian 58% | SK-OV-3 ovarian 110% | HS 578T breast 74.7% | NCI/ADR-RES ovarian 97.1%
active: SR leukemia 3.76% | RPMI-8226 leukemia -12.5% | OVCAR-3 ovarian -17%

O=C(Cc1ccc(/C=C/C(=O)c2ncc[nH]2)cc1)Nc1cc(F)c(F)c(F)c1
active: RPMI-8226 leukemia 0.541% | OVCAR-3 ovarian 3.93%
inactive: SR leukemia 14.9% | OVCAR-8 ovarian 41.7% | OVCAR-5 ovarian 80.7% | OVCAR-4 ovarian 72.7% | SK-OV-3 ovarian 103% | HS 578T breast 37% | NCI/ADR-RES ovarian 66.5%

COc1ccc2[nH]cc(-c3nonc3-c3c[nH]c4ccc(Br)cc34)c2c1
inactive: SR leukemia 35.4% | RPMI-8226 leukemia 52.7% | OVCAR-8 ovarian 48.7% | OVCAR-5 ovarian 47.7% | OVCAR-4 ovarian 50.1% | SK-OV-3 ovarian 56.3% | OVCAR-3 ovarian 62.6% | HS 578T breast 55.1% | NCI/ADR-RES ovarian 39.9%

Nc1cccc(-c2ccc(COc3ccc(CC4SC(=O)NC4=O)cc3)cc2)c1 (stereo not given)
inactive: SR leukemia 26.8% | RPMI-8226 leukemia 53.8% | OVCAR-8 ovarian 70.1% | OVCAR-5 ovarian 92.2% | OVCAR-4 ovarian 56.4% | SK-OV-3 ovarian 62.1% | OVCAR-3 ovarian 49.9% | HS 578T breast 59.8% | NCI/ADR-RES ovarian 47.1%

O=C(/C=C/c1ccccc1)N(C1CCCCC1)C1CCCCC1
inactive: SR leukemia 83.8% | RPMI-8226 leukemia 51.8% | OVCAR-8 ovarian 95% | OVCAR-5 ovarian 106% | OVCAR-4 ovarian 84% | SK-OV-3 ovarian 117% | OVCAR-3 ovarian 89.6% | HS 578T breast 90.8% | NCI/ADR-RES ovarian 74.5%

Cc1ccc(OCCOCCOCCOc2ccc(C)n(O)c2=S)c(=S)n1O
inactive: SR leukemia 25.6% | RPMI-8226 leukemia 31.2% | OVCAR-8 ovarian 39.3% | OVCAR-5 ovarian 38.5% | OVCAR-4 ovarian 20.5% | SK-OV-3 ovarian 64.9% | OVCAR-3 ovarian 15.9% | HS 578T breast 56.3% | NCI/ADR-RES ovarian 16.4%

COc1ccc(-c2cc(-c3cn(-c4cccc(Cl)c4)nc3-c3ccc(OC)cc3)on2)cc1
inactive: SR leukemia 68.4% | RPMI-8226 leukemia 88.3% | OVCAR-8 ovarian 93.7% | OVCAR-5 ovarian 111% | OVCAR-4 ovarian 106% | SK-OV-3 ovarian 98% | OVCAR-3 ovarian 103% | HS 578T breast 96.3% | NCI/ADR-RES ovarian 100%

O=CCCCOCc1ccccc1
inactive: SR leukemia 96% | RPMI-8226 leukemia 100% | OVCAR-8 ovarian 103% | OVCAR-5 ovarian 101% | OVCAR-4 ovarian 98.6% | SK-OV-3 ovarian 99.9% | OVCAR-3 ovarian 110% | HS 578T breast 92.9% | NCI/ADR-RES ovarian 97.4%

Cn1cc(-c2nc3c(F)cc4[nH]ncc4c3c3c2CCCC3)c(C(F)(F)F)n1
active: SR leukemia -30.9% | RPMI-8226 leukemia -5.82%
inactive: OVCAR-8 ovarian 39.4% | OVCAR-5 ovarian 65% | OVCAR-4 ovarian 73.8% | SK-OV-3 ovarian 14.1% | OVCAR-3 ovarian 55.2% | NCI/ADR-RES ovarian 60.2%

CC1(C)N=C(N)N=C(N)N1c1cc(Cl)ccc1Cl
inactive: SR leukemia 67% | RPMI-8226 leukemia 107% | OVCAR-8 ovarian 85.5% | OVCAR-5 ovarian 59.2% | OVCAR-4 ovarian 96.4% | SK-OV-3 ovarian 97.2% | OVCAR-3 ovarian 115% | HS 578T breast 101% | NCI/ADR-RES ovarian 67.8%

CC(O)CNC(Cc1ccccc1)c1ccc2c(c1)OCO2 (stereo not given)
inactive: SR leukemia 101% | RPMI-8226 leukemia 90.3% | OVCAR-8 ovarian 97.1% | OVCAR-5 ovarian 59.6% | OVCAR-4 ovarian 102% | SK-OV-3 ovarian 66.2% | OVCAR-3 ovarian 98.7% | HS 578T breast 103% | NCI/ADR-RES ovarian 94.7%
